{"source": "PubChem BioAssay AID540308", "about": "(The Scripps Research Institute Molecular Screening Center, 2011)", "note": "In all, about 360,000 compounds went through this assay and about 3,500 (0.97%) were called active. The full list was thinned out, with actives kept by preference. A number with no mark means an inactive call.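 The calls were made as follows: active = activation above a per-plate cutoff, the mean activation of sample wells on that plate plus 3 SD (cut at about 8% in these data); inactive = the rest.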"}
{"target": "Melanocortin receptor 4 (Homo sapiens) (UniProt P32245)", "sequence (P32245 whole entry, looked up)": "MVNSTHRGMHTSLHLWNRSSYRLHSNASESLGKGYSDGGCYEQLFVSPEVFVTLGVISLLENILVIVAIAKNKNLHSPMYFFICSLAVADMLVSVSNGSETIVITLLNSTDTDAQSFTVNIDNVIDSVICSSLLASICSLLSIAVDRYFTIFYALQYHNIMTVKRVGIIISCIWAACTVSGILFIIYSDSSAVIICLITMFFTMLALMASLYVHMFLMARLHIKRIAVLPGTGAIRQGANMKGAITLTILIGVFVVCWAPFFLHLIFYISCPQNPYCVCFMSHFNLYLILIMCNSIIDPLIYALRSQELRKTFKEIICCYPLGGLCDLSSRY", "experiment": "activators of MC4R beta-arrestin recruitment – cell-based, luminescence, agonist arm of biased-ligand search, primary screen (AID 540308)", "conditions": "U2OS MC4R beta-arrestin complementation, at 8.9 µM, stronger effect = higher value, percent of melanotan II response, DMSO zero"}
{"smiles": "CCc1nc2c(OCC(=O)C(C)(C)C)cccn2c1N(C)C(=O)c1ccccc1F", "activation": "-1.02%"}
{"smiles": "O=C(CCc1ccccc1)Nc1ccnn1C1CCN(Cc2ccc(OCCO)cc2)CC1", "activation": "1.84%"}
{"smiles": "CC(=O)Nc1ccc(CNc2nc(NCCN(C)C)nc3cc(-c4ccccc4)sc23)cc1", "activation": "0.89%"}
{"smiles": "COc1ccc2sc(-c3ccc(S(C)(=O)=O)cc3)c(-c3ccc(C(N)=O)cc3)c2c1", "activation": "0.87%"}
{"smiles": "O=C(NCCNc1ccc([N+](=O)[O-])cc1Cl)c1ccccc1F", "activation": "-1.37%"}
{"smiles": "NS(=O)(=O)c1ccc(NC(=S)Nc2ccc(Br)c(Cl)c2)cc1", "activation": "-1.38%"}
{"smiles": "NC(=O)C1CCN(C(=O)c2cn(-c3ccccc3)nc2-c2cccnc2)CC1", "activation": "8.8% (active)"}
{"smiles": "CN(C)c1cccc(NC(=O)c2ccc(-c3ccc(F)c(F)c3)c3ccoc23)c1", "activation": "0.91%"}
{"smiles": "Cc1oc2cc(Br)c(O)c(Br)c2c1C(=O)c1ccccc1", "activation": "-0.65%"}
{"smiles": "COC(=O)c1sccc1NC(=O)CCC1CCCC1", "activation": "10.9% (active)"}
{"smiles": "Cc1csc(NC(=O)c2ccc(-c3ccc(Cl)cc3Cl)o2)n1", "activation": "12.6% (active)"}
{"smiles": "Cc1ccccc1NC(=O)c1ccc(COc2ccc3c(C)cc(=O)oc3c2)cc1", "activation": "19.5% (active)"}
{"smiles": "CC1(Oc2ccccc2-c2ccno2)CCN(Cc2ccc(-c3ccccc3)o2)C1", "note": "(stereo not drawn)", "activation": "-0.57%"}
{"smiles": "O=C(NCCN1CCOCC1)c1ccccc1N1C(=O)[C@@H]2Cc3c([nH]c4ccccc34)C(c3cccc(Cl)c3)N2C1=O", "note": "(stereo partly drawn)", "activation": "-1.7%"}
{"smiles": "CCCCOc1ccc(NC(=O)CSCC(=O)OCC)cc1", "activation": "0.02%"}
{"smiles": "CC1(Cc2ccccc2C#N)C(=O)Nc2ccc(-c3ccc4[nH]ccc4c3)cc21", "note": "(stereo not drawn)", "activation": "-2.44%"}
{"smiles": "Cc1cccc(C)c1Cn1c(C)c(C(=O)NCc2cccc(Cl)c2)sc1=O", "activation": "-0.04%"}
{"smiles": "COc1ccc(-c2cc3nc(NCCOc4ccccc4)ccn3n2)cc1", "activation": "4.13%"}
{"smiles": "CCN(CC)S(=O)(=O)c1ccc(C)c(NC(=O)COc2ccc(Br)cc2Cl)c1", "activation": "13.4% (active)"}
{"smiles": "CCOc1ccc(NC(=O)COc2ccc(C(=O)N3CCC(C(N)=O)CC3)cc2OC)cc1", "activation": "-1.74%"}
{"smiles": "COCOc1cccc(CN2CCC(C)(Oc3ccc(SC)cc3)C2)c1", "note": "(stereo not drawn)", "activation": "0.12%"}
{"smiles": "Cc1ccc(-n2nc3cc(Cl)c(NC(=O)c4ccco4)cc3n2)cc1", "activation": "9.62% (active)"}
{"smiles": "Cc1nc(C(F)(F)F)ccc1C(=O)N1CCC1(C)C(=O)NS(=O)(=O)c1ccccc1", "note": "(stereo not drawn)", "activation": "-2.41%"}
{"smiles": "O=C(O)c1ccc(/C=N/NC(=S)NCc2ccccc2)cc1", "activation": "0.6%"}
{"smiles": "COc1ccc(C(=O)OCC(=O)NCCCc2ccccc2)cc1OC", "activation": "1.24%"}
{"smiles": "COc1cccc(NC(=O)C2(C)CCN2Cc2ccccc2Cl)c1", "note": "(stereo not drawn)", "activation": "2.88%"}
{"smiles": "COc1ccc(C2CC(c3cccc(OC)c3)=NN2c2ccc(S(N)(=O)=O)cc2)cc1", "note": "(stereo not drawn)", "activation": "-0.4%"}
{"smiles": "CC(=O)NN=C(C)c1ccc(NC(=O)C2CC2)cc1", "activation": "-0.71%"}
{"smiles": "CCCNC(=O)C1(C)CCN(C(=O)c2ccc(F)cc2Cl)C1", "note": "(stereo not drawn)", "activation": "0.56%"}
{"smiles": "O=C(Nc1ccc(Cl)cc1)c1csc([C@H]2C[C@H](O)[C@@H](CO)O2)n1", "activation": "-0.15%"}
{"smiles": "Cc1ccc(Nc2nnc(SC(C)C(=O)NC3CC3)s2)cc1", "note": "(stereo not drawn)", "activation": "1.11%"}
{"smiles": "Cc1ccc(-n2c(SCC(=O)Nc3ccc4c(c3)OCO4)nnc2-c2ccccn2)cc1", "activation": "1.14%"}
{"smiles": "c1cc(-c2ccc3[nH]ccc3c2)n2ccnc2c1", "activation": "-0.92%"}
{"smiles": "COc1cc(F)ccc1-c1cc(C(=O)NCC2CCCCC2)[nH]n1", "activation": "1.24%"}
{"smiles": "CCOC(=O)c1cc(=O)c2ccc(OCc3ccccc3)cc2o1", "activation": "-0.49%"}
{"smiles": "Cc1ccc(NC(=O)COc2ccc(/C=C3/NC(=O)NC3=O)cc2)cc1", "activation": "-1.81%"}
{"smiles": "NC(Cc1ccc(F)cc1)c1csc(Nc2nncc3ccccc23)n1", "note": "(stereo not drawn)", "activation": "6.94%"}
{"smiles": "CC1CCCC(NC(=O)c2cc(-c3ccncc3)nc3ccccc23)C1C", "note": "(stereo not drawn)", "activation": "8.93% (active)"}
{"smiles": "COc1ccc(O)c(/C=N/N=C/c2cccc([N+](=O)[O-])c2)c1", "activation": "-0.29%"}
{"smiles": "COc1cccc(NC(=O)Nc2ccc(F)cc2)c1", "activation": "1.45%"}
{"smiles": "CCN1CCN(CCNC(=O)c2ccc3c(c2)NC(=O)/C(=C\\c2cccc(Cl)c2)S3)CC1", "activation": "-0.09%"}
{"smiles": "CCC(=O)c1cc2c(cc1NC(=O)c1cccs1)OCCO2", "activation": "23.2% (active)"}
{"smiles": "COc1ccc(-c2ccc(C(=O)NCCN3CCOCC3)c3occc23)c(C)c1", "activation": "-2.32%"}
